# Records with an inconclusive call do not appear. Calls of active or inactive are those of the source. Unless noted, the rule behind the calls is not given here.
# Legend:
# [1] = liver-stage malaria parasite growth inhibition, primary screen, cell-based, HepG2, luciferase luminescence, HepG2 viability (AID 624349; in the data active = parasite load remaining mostly below about 12%, no sharp cut-off; inactive = mostly above about 10%;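 note: 100% = mean of DMSO negative control wells on the same plate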); settings: P. berghei liver stage in HepG2, luciferase luminescence, concentration not given here; parasite load remaining: stronger effect = lower value; viability: measured here: HepG2 viability without parasites
# [2] = kinase inhibitors against Plasmodium liver-stage infection, cell-based, known kinase inhibitor set, luminescence, hepatoma host viability (AID 624392); settings: Plasmodium liver stage in hepatoma cells, luciferase luminescence, concentration not given here; liver cell % of control: measured here: host liver cell viability; parasite % of control: stronger effect = lower value;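 note: infected cells incubated roughly two days before readout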
# [3] = modulators of glucocorticoid suppression of NF-kB, cell-based, luciferase, IL-1B stimulus, dexamethasone (AID 624486); settings: NF-kB luciferase reporter, IL-1B + dexamethasone, luminescence; percent of negative control (+Dex): actives lie on both sides, concentration not given here; z-score: measured here: IL-1B alone, no Dex;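 for percent of negative control (+Dex): 100% = mean signal of vehicle control wells on the plate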
# [4] = target: Cellular tumor antigen p53 (Homo sapiens) (UniProt P04637); assay: kinase inhibitors altering GFP-p53 stability in HPV16-positive cells, imaging, known kinase inhibitor set, EGFP/DsRed ratio (AID 1053116); settings: stronger effect = higher value; EGFP object count: measured here: GFP-p53 positive objects count;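 note: cells exposed to compounds for 24 h at 37 °C before reading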
# [5] = IRF3 reporter activation in THP-1 macrophages, cell-based, PMA-stimulated THP-1, luminescence (AID 1053176); settings: PMA-differentiated THP-1, IRF3 reporter luminescence; stronger effect = higher value
# [6] = survival rescue of mitochondrial mutant cells in low glucose, primary screen, MELAS cybrids, Rieske KO mouse fibroblasts, CellTiter-Glo (AID 1508586;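 active = mean z-score across replicates of 1.96 or higher in either the MELAS or the Rieske mutant cell line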;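 note: z relative to plate mean and SD of compound and empty wells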)
# [7] = viability rescue of complex I mutant cybrids, primary screen, cell-based, galactose medium, ATP luminescence (AID 1645843;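 active = z-score of at least 1.8 in each of two replicates, scored against plate mean and spread of sample wells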;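 note: positive z means more ATP and so rescue of galactose-driven cybrid death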); settings: complex I mutant cybrid cells, 72 h, stronger effect = higher value
# [8] = kinase inhibitors altering Pseudomonas killing of worms, whole organism (AID 651566);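 note: tested at 14 µM; sign flipped so higher z means a lower ratio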; settings: C. elegans killed by P. aeruginosa, survival ratio
# [9] = activators of macrophage pro-inflammatory response, cell-based, murine, luminescence (AID 652131); settings: murine macrophage pro-inflammatory reporter, stronger effect = higher value
# [10] = growth inhibition of DIPG glioma cells, dose response, cell-based, SU-DIPG-XIII, MIPE4.0, CellTiter-Glo, qHTS (AID 1347061; cut-off not given, nearly all actives have AC50 up to about 37 µM;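 note: cells exposed to compound for 48 hours before readout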); settings: SU-DIPG-XIII viability, CellTiter-Glo ATP luminescence
# [11] = growth inhibition of DIPG glioma cells, dose response, cell-based, JHH-DIPG-1, MIPE4.0, CellTiter-Glo, qHTS (AID 1347062; cut-off not given, nearly all actives have AC50 up to about 27 µM;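 for AC50: cells exposed to compound for two days before readout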); settings: JHH-DIPG-1 viability, CellTiter-Glo ATP luminescence
# [12] = growth inhibition of DIPG glioma cells, dose response, cell-based, SU-DIPG-IV, MIPE4.0, CellTiter-Glo, qHTS (AID 1347063; cut-off not given, nearly all actives have AC50 up to about 30 µM;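 note: compound exposure lasted 48 hours before the viability readout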); settings: SU-DIPG-IV viability, CellTiter-Glo ATP luminescence
# [13] = viability loss in pontine glioma line – cell-based, SU-DIPG-XXV, MIPE5.0, CellTiter-Glo, qHTS, dose response (AID 1347065; cut-off not given, nearly all actives have AC50 up to about 26 µM;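 note: cells exposed to compound for 48 hours before ATP readout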); settings: CellTiter-Glo ATP luminescence
# [14] = SU-DIPG-VI glioma cell viability, MIPE4.0 library, CellTiter-Glo luminescence, qHTS (AID 1347066; cut-off not given, nearly all actives have AC50 up to about 30 µM;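 note: cells exposed to compound for 48 hours before readout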); settings: CellTiter-Glo ATP luminescence
# [15] = JHH-DIPG-1 glioma cell viability, MIPE5.0 library, CellTiter-Glo luminescence, qHTS (AID 1347067; cut-off not given, nearly all actives have AC50 up to about 26 µM;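 note: cells exposed to compound for 48 hours before readout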); settings: JHH-DIPG-1 glioma viability, CellTiter-Glo ATP luminescence
# [16] = SU-DIPG-XXV glioma cell viability, MIPE5.0 library, qHTS (AID 1347068; cut-off not given, nearly all actives have IC50 up to about 30 µM)
# [17] = sensitizers of A549 cells to miR-34 induction, primary screen, imaging, A549 dox-inducible miR-34, nuclei and caspase counts (AID 1347080;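 active = compounds whose cell count with miR-34 switched on is under 0.7 times the count with it off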); settings: A549 miR-34 inducible, Hoechst nuclei count, 48 h
# [18] = modifiers of HSF1 nuclear foci, imaging, Selleck Cancer Library (AID 1347162; in the data active = plate-normalised HSF1 focus index below about 0.46); settings: human cells, at 10 µM; SSMD: measured here: HSF1 foci SSMD mean; cell count: measured here: cell number; plate-normalised HSF1 focus index: stronger effect = lower value
# [19] = MELAS cybrid survival, CellTiter-Glo 48 h, stronger effect = higher value
# [20] = Rieske KO mouse fibroblast survival, CellTiter-Glo 72 h
# [21] = stronger effect = lower value, cell number ratio, induced over uninduced
# [22] = measured here: relative caspase fold change +Dox/-Dox
# [23] = measured here: total cells with miR-34 induction, stronger effect = lower value
# [24] = measured here: total cells without miR-34 induction
# Chain of Cellular tumor antigen p53 (Homo sapiens) (P04637 whole entry, looked up): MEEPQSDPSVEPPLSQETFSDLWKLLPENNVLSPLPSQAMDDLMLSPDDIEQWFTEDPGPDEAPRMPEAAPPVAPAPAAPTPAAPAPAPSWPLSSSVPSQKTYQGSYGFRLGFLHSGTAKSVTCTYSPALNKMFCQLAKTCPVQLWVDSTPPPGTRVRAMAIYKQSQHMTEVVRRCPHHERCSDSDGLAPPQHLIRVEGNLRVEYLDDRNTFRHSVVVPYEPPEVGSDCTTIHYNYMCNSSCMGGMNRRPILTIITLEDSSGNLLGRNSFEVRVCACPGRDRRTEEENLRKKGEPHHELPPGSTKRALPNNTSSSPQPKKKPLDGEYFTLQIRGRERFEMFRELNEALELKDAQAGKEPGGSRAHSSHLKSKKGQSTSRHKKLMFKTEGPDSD
smiles,measurement,setting,value
Cn1cc(C2=C(c3cn(CCCSC(=N)N)c4ccccc34)C(=O)NC2=O)c2ccccc21,parasite load remaining,[1],30.4% (inactive)
same,viability,[1],73.7%
same,liver cell % of control,[2],100%
same,parasite % of control,[2],330% (inactive)
same,percent of negative control (+Dex),[3],98% (inactive)
same,z-score,[3],0.705
same,EGFP object count,[4],1
same,EGFP/DsRed ratio,[4],0.00598 (inactive)
same,fraction signal,[5],-0.0115 (inactive)
same,z-score,[6]; [19],3.84 (active)
same,z-score,[6]; [20],-1.11
same,z-score,[7],-0.7 (inactive)
CN(c1ccc(NC(=O)Nc2c(Cl)cccc2Cl)cc1)c1ccnc(Nc2cccc(CS(C)(=O)=O)c2)n1,liver cell % of control,[2],108%
same,parasite % of control,[2],130% (inactive)
same,percent of negative control (+Dex),[3],134% (inactive)
same,z-score,[3],3.88
same,z-score,[8],0.545 (inactive)
same,z-score,[9],5.36 (inactive)
same,EGFP object count,[4],4
same,EGFP/DsRed ratio,[4],0.171 (inactive)
same,fraction signal,[5],0.005 (inactive)
same,z-score,[6]; [19],-0.649 (inactive)
same,z-score,[6]; [20],-0.476
COc1cc2ncn(-c3cc(OCc4ccccc4S(C)(=O)=O)c(C#N)s3)c2cc1OC,parasite load remaining,[1],28.4% (inactive)
same,viability,[1],80.2%
same,liver cell % of control,[2],84.7%
same,parasite % of control,[2],80.2% (inactive)
same,percent of negative control (+Dex),[3],72.5% (inactive)
same,z-score,[3],-0.135
same,z-score,[8],-0.355 (inactive)
same,z-score,[9],8.9 (active)
same,EGFP object count,[4],7.5
same,EGFP/DsRed ratio,[4],0.318 (inactive)
same,fraction signal,[5],0.0015 (inactive)
same,outcome,[10],inactive
same,outcome,[11],inactive
same,outcome,[12],inactive
same,outcome,[13],inactive
same,outcome,[14],inactive
same,outcome,[15],inactive
same,outcome,[16],inactive
same,z-score,[6]; [19],0.713 (inactive)
same,z-score,[6]; [20],-0.131
CN(C)C(=O)O[C@@H]1CN[C@@H](C#Cc2cc3ncnc(Nc4ccc(OCc5cccc(F)c5)c(Cl)c4)c3s2)C1,liver cell % of control,[2],108%
same,parasite % of control,[2],112% (inactive)
same,percent of negative control (+Dex),[3],87% (inactive)
same,z-score,[3],-0.155
same,z-score,[8],0.705 (inactive)
same,z-score,[9],-0.722 (inactive)
same,EGFP object count,[4],4
same,EGFP/DsRed ratio,[4],0.0417 (inactive)
same,fraction signal,[5],-0.0055 (inactive)
same,z-score,[6]; [19],0.394 (inactive)
same,z-score,[6]; [20],-0.329
CN(C)c1cc2c(Nc3ccc4nc(Cc5ccccc5)[nH]c4c3)ncnc2cn1,liver cell % of control,[2],154%
same,parasite % of control,[2],105% (inactive)
same,percent of negative control (+Dex),[3],77% (inactive)
same,z-score,[3],-0.53
same,z-score,[8],0.16 (inactive)
same,z-score,[9],0.922 (inactive)
same,EGFP object count,[4],3
same,EGFP/DsRed ratio,[4],0.0121 (inactive)
same,fraction signal,[5],-0.006 (inactive)
same,z-score,[6]; [19],0.173 (inactive)
same,z-score,[6]; [20],-0.0343
Cn1cc(C2=C(c3cn(CCCN)c4ccccc34)C(=O)NC2=O)c2ccccc21,liver cell % of control,[2],148%
same,parasite % of control,[2],23.2% (inactive)
same,percent of negative control (+Dex),[3],104% (inactive)
same,z-score,[3],-0.65
same,EGFP object count,[4],39
same,EGFP/DsRed ratio,[4],0.871 (inactive)
same,fraction signal,[5],-0.0135 (inactive)
same,fold change,[17]; [21],1.52 (inactive)
same,fold change,[17]; [22],0.871
same,cell count,[17]; [23],5190
same,cell count,[17]; [24],3420
Cc1cc(-c2ccco2)cc(C)c1/C=C/c1cncc(-c2nn[nH]n2)c1,liver cell % of control,[2],90.5%
same,parasite % of control,[2],119% (inactive)
same,percent of negative control (+Dex),[3],94% (inactive)
same,z-score,[3],0.125
same,z-score,[8],0.545 (inactive)
same,z-score,[9],4.88 (inactive)
same,EGFP object count,[4],3.5
same,EGFP/DsRed ratio,[4],0.0973 (inactive)
same,fraction signal,[5],-0.008 (inactive)
same,z-score,[6]; [19],-1.12 (inactive)
same,z-score,[6]; [20],-0.188
CCn1cc(-c2ccnc3[nH]ccc23)c(-c2cccc(NC(=O)Nc3ccc(OCc4ccccc4)cc3)c2)n1,liver cell % of control,[2],76%
same,parasite % of control,[2],95.6% (inactive)
same,percent of negative control (+Dex),[3],93.5% (inactive)
same,z-score,[3],0.135
same,z-score,[8],-1.14 (inactive)
same,z-score,[9],-1.24 (inactive)
same,EGFP object count,[4],6.5
same,EGFP/DsRed ratio,[4],0.11 (inactive)
same,fraction signal,[5],-0.0115 (inactive)
same,z-score,[6]; [19],0.828 (inactive)
same,z-score,[6]; [20],0.137
COc1cccc(-n2ncc3c(N/N=C/c4ccc(C)cc4)ncnc32)c1,liver cell % of control,[2],114%
same,parasite % of control,[2],130% (inactive)
same,percent of negative control (+Dex),[3],105% (inactive)
same,z-score,[3],0.92
same,z-score,[8],-0.225 (inactive)
same,z-score,[9],-0.468 (inactive)
same,EGFP object count,[4],9.5
same,EGFP/DsRed ratio,[4],0.811 (inactive)
same,fraction signal,[5],0.0005 (inactive)
same,z-score,[6]; [19],-0.521 (inactive)
same,z-score,[6]; [20],0.152
CCn1c(-c2nonc2N)nc2cnc(Oc3cccc(NC(=O)c4ccc(OCCN5CCOCC5)cc4)c3)cc21,liver cell % of control,[2],80.1%
same,parasite % of control,[2],42.7% (inactive)
same,percent of negative control (+Dex),[3],50.5% (inactive)
same,z-score,[3],-3.25
same,z-score,[8],0.625 (inactive)
same,z-score,[9],1.15 (inactive)
same,EGFP object count,[4],3
same,EGFP/DsRed ratio,[4],0.0358 (inactive)
same,fraction signal,[5],0.007 (inactive)
same,outcome,[14],inactive
same,SSMD,[18],0.629
same,cell count,[18],7080
same,plate-normalised HSF1 focus index,[18],1.04 (inactive)
same,z-score,[6]; [19],-0.727 (inactive)
same,z-score,[6]; [20],0.152
CN(C)CCOc1ccc(-c2nc(-c3ccc4c(c3)CC/C4=N\O)c(-c3ccncc3)[nH]2)cc1,liver cell % of control,[2],69.4%
same,parasite % of control,[2],215% (inactive)
same,percent of negative control (+Dex),[3],118% (inactive)
same,z-score,[3],0.795
same,z-score,[8],-0.45 (inactive)
same,z-score,[9],1.26 (inactive)
same,EGFP object count,[4],9
same,EGFP/DsRed ratio,[4],0.212 (inactive)
same,fraction signal,[5],-0.008 (inactive)
same,outcome,[10],inactive
same,AC50,[11],18.7 µM (active)
same,AC50,[12],13.2 µM (active)
same,AC50,[14],11.8 µM (active)
same,AC50,[15],16.6 µM (active)
same,SSMD,[18],1.6
same,cell count,[18],7550
same,plate-normalised HSF1 focus index,[18],1.1 (inactive)
same,z-score,[6]; [19],0.717
same,z-score,[6]; [20],2.06
COc1cccc(/C=N/Nc2ncnc3c2cnn3-c2cccc(OC)c2)c1,liver cell % of control,[2],96.7%
same,parasite % of control,[2],107% (inactive)
same,percent of negative control (+Dex),[3],91.5% (inactive)
same,z-score,[3],-0.3
same,z-score,[8],-0.385 (inactive)
same,z-score,[9],0.307 (inactive)
same,EGFP object count,[4],9
same,EGFP/DsRed ratio,[4],0.222 (inactive)
same,fraction signal,[5],0.0045 (inactive)
same,z-score,[6]; [19],0.209 (inactive)
same,z-score,[6]; [20],-0.582
Fc1ccc(-c2nc3n(c2-c2ccncc2)CCS3)cc1,parasite load remaining,[1],45.5% (inactive)
same,viability,[1],65.6%
same,liver cell % of control,[2],122%
same,parasite % of control,[2],126% (inactive)
same,percent of negative control (+Dex),[3],112% (inactive)
same,z-score,[3],2.42
same,z-score,[8],0.075 (inactive)
same,z-score,[9],2.76 (inactive)
same,EGFP object count,[4],4
same,EGFP/DsRed ratio,[4],0.154 (inactive)
same,fraction signal,[5],-0.0105 (inactive)
same,fold change,[17]; [21],0.866 (inactive)
same,fold change,[17]; [22],1.21
same,cell count,[17]; [23],4970
same,cell count,[17]; [24],5730
same,z-score,[6]; [19],1.07 (inactive)
same,z-score,[6]; [20],0.11
same,z-score,[7],-0.365 (inactive)

# — PubChem BioAssay
